RTF Ca sens inh: cardiac RTF calcium desensitization; P19429+P45379; IANBD-labeled cardiac RTF, Ca2+ fluorescence; inhibition, % at 7.15 µM; 0.12% of 340,000 active;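 active = inhibition above the mean inhibition of all tested compounds plus 3 SD, cut at about 17% in these data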;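 note: assay run at fixed EC70 calcium of 1.6 mM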
LANA DNA inh: KSHV C-LANA DNA binding inhibition | MBP-C-LANA/FAM-LBS DNA binding, fluorescence polarization | 0.078% of 340,000 active | inhibition, % at 9 µM;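 active = highest replicate inhibition at or above 60% at 9 µM, even if other replicates fall short; inactive = all replicates below 60% inhibition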;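 note: 0% = neutral control wells and 100% = 4 µM acridine orange control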
LANA-H2B inh: blocks KSHV LANA binding to histone H2A/H2B; Q9QR71; cell-free LANA-H2A/H2B peptide, fluorescence polarization; inhibition, % (no concentration beside the values); 0.6% of 320,000 active; in the data active = inhibition mostly above about 10%, no sharp cut-off; inactive = mostly below about 6.7%
Target sequence (Q9QR71 whole entry, looked up): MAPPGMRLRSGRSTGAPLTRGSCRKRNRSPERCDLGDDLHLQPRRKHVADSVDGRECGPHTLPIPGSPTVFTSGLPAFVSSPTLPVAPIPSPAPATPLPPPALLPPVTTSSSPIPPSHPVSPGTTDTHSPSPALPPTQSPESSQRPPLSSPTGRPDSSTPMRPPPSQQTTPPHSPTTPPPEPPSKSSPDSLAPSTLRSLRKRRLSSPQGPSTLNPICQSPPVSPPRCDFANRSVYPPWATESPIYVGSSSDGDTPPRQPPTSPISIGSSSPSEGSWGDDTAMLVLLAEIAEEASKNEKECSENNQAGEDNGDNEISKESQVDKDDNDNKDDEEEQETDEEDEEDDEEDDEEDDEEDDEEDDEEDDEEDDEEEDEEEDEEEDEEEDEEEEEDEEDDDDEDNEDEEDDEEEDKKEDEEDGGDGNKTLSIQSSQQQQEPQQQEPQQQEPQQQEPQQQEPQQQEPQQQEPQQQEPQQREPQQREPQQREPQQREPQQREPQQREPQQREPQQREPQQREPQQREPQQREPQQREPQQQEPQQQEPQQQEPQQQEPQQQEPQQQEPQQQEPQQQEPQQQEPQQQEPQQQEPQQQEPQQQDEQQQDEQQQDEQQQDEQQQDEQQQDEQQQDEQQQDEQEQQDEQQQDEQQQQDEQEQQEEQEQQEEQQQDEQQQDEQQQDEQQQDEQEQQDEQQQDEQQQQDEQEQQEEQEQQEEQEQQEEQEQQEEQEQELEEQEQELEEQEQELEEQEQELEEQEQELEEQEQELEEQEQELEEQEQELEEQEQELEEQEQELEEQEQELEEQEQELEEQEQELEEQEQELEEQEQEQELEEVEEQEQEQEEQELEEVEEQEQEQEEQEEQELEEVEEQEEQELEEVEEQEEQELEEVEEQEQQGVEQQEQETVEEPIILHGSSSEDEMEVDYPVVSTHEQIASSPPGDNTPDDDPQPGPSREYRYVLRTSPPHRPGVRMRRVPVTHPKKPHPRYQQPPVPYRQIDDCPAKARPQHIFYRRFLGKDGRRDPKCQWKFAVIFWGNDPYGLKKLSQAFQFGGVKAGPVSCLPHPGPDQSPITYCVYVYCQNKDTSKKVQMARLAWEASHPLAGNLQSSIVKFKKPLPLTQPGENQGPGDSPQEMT
Keap1-Nrf2 PPI: disrupts human Keap1 binding to Nrf2 peptide | 0.15% of 340,000 active | Q14145 | Keap1 Kelch-Nrf2 peptide fluorescence polarization, 1536-well | inhibition, % at 9.4 µM; in the data active = inhibition above about 12%;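 note: human Keap1 Kelch domain with fluorescein labeled Nrf2 9mer peptide probe; 0% = neutral control wells and 100% = peptide positive control; higher means more block of Keap1 binding to Nrf2 peptide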
RTF Ca sens act: increases calcium sensitivity of human cardiac regulated thin filaments. IANBD-labeled TnC RTF fluorescence at EC20 calcium; 0% EC20 calcium, 100% full calcium. activation, % at 7.2 µM. 0.24% of 340,000 active. AID 493008;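 active = activation above the mean over all tested compounds plus 3 SD, cut at about 30% in these data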;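 note: rise in fluorescence read as greater calcium sensitivity of cardiac thin filaments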
Active calls of the source: *; i = inactive; . = no result shown; + = active, no number. The list is not random: actives were taken first. Their share in the collection is about 1%.

SMILES | RTF Ca sens inh | LANA DNA inh | LANA-H2B inh | Keap1-Nrf2 PPI | RTF Ca sens act
CCn1c2ccccc2c2cc(NC(=O)c3coc(=O)c(Br)c3)ccc21 | . | . | 20* | . | .
CCc1ccccc1NC(=O)C(Cc1ccccc1)c1nn[nH]n1 (stereo not given) | 2 | 1 | 1 | -2 | -3
O=C(Cc1ccccc1)Nn1c(O)c(/C=C2\C=Nc3ccccc32)sc1=S | -76 | 1 | -7 | 4 | 58*
CC12COC3(C(=O)Nc4ccc5ccccc5c4)CC1CCC32C (stereo not given) | -4 | 0 | 32* | 4 | 1
O=C1CSC(c2cccc(F)c2)N1c1c(F)cccc1F (stereo not given) | -1 | 1 | 2 | -1 | 2
NC(=O)c1ccc(NC(=O)C2CC(=O)N(c3ccc4c(c3)OCCO4)C2)cc1 (stereo not given) | -9 | 3 | -1 | 0 | -3
CC(C)(C)c1ccc(SCCc2cccnc2)cc1 | 0 | -6 | 14* | -1 | 8
CCOc1ccc(/C=C(\C#N)C(=O)Nc2cccnc2)cc1 | -15 | -3 | -6 | -4 | 2
COc1cc([N+](=O)[O-])ccc1N/C=C/C(=O)c1cccs1 | -493 | -10 | 4 | 1 | 287*
CCOC(=O)c1cc(-c2ccccc2)sc1NC(=O)CSc1nnc(N)s1 | 1 | 0 | + | 2 | -1
N#C/C(=C\c1coc2ccc(O)cc2c1=O)C(=O)Nc1nc2ccccc2s1 | i | -1 | -5 | -111 | 313*
COc1ccccc1C1C(C#N)=C(N)Oc2c1oc(CO)cc2=O (stereo not given) | -9 | -1 | 12* | -8 | -5
CC(C)C(NC(=O)c1ccccc1NC(=O)c1ccccc1)C(=O)NNC(=O)c1ccncc1 (stereo not given) | -4 | 1 | 2 | -2 | 1
COc1ccc(N(C(=O)c2snc(C(N)=O)c2N)C(C(=O)NC2CCCC2)c2cccs2)c(OC)c1 (stereo not given) | 2 | 0 | 4 | -4 | -5
N#CC1=C(N)C(C#N)(C#N)[C@H](c2ccoc2)[C@H]2CN(Cc3ccccc3)CC=C12 | -50 | 27 | 23* | 10 | 31*
O=S(Cc1ccc(Cl)cc1)CC(O)COCc1ccc(Cl)cc1 (stereo not given) | -9 | -2 | 19* | -1 | -5
COC(=O)C1=COC(C)C2CN3CCc4c([nH]c5cc(OC)c(OC)cc45)C3CC12 (stereo not given) | -22 | 33 | 13 | -2 | 30*
NC(=O)c1sc2nc3c(c(-c4ccco4)c2c1N)CCC3 | 4 | 1 | 1 | -1 | -7
CNC(=S)Nc1cccc(S(=O)(=O)NCc2ccco2)c1 | 12 | -1 | -5 | -3 | -7
CCOc1ccccc1N1C(=O)CN(Cc2ccc(OC)c(OC)c2)C1=S | 1 | -1 | 3 | 1 | -4
COCCCn1c(=O)cc(C)[nH]c1=S | 0 | 0 | 15* | 2 | 6
Cc1ccc(C)c(OCCC(=O)NCCc2ccc(S(N)(=O)=O)cc2)c1 | 7 | 0 | 29* | -1 | 1
NC(=O)C1(Nc2ccccc2)CCCC1 | -1 | -5 | . | -4 | -2
CC1CN(Cc2cc(=O)oc3cc(O)ccc23)CC(C)O1 (stereo not given) | -8 | 0 | 3 | 0 | -1
COc1ccccc1NC(=O)CC(=O)c1ccccc1 | 1 | -1 | 0 | 2 | -2
SMILES | RTF Ca sens inh | LANA DNA inh | LANA-H2B inh | Keap1-Nrf2 PPI | RTF Ca sens act
O=C(NNC(=S)NCC1CCCO1)c1cc(Br)ccc1Cl (stereo not given) | 0 | 0 | 6 | -6 | 6
O=C(Nc1ccc2c(c1)OCCO2)c1ccccc1F | 0 | -1 | -4 | 1 | 5
Cc1c(CN2CCC(CO)(CCOc3ccccc3)CC2)[nH]c2c(Cl)cccc12 | -1 | -1 | 17* | 1 | 0
N#C/C(=C\c1coc2ccccc2c1=O)C(N)=S | -11 | 0 | 1 | -4 | 3
CCN(CC)CCCN1C(=O)C(O)=C(C(=O)c2ccc(C)o2)C1c1ccc(C)o1 (stereo not given) | -12 | 1 | -5 | -6 | 8
COCCSc1nnc(NC(=O)CSc2ccccc2)s1 | 0 | 1 | -4 | -3 | 3
O=C(Nc1ccc(Cl)cc1)c1nc[nH]c1C(=O)N1CCN(c2ccccc2)CC1 | -5 | 1 | 1 | 4 | 1
O=C(COC(=O)Cc1ccc(S(=O)(=O)N2CCOCC2)s1)Nc1ccc(F)cc1F | 4 | 0 | -2 | -13 | 0
Cc1onc(-c2ccccc2)c1C(=O)Nc1cccc2nsnc12 | 0 | 116* | -4 | -6 | 1
